Measured values as given in PubChem BioAssay (EPA / NIEHS).
Several values for one entry are separate records, joined by “and”; a condition that tells them apart may be missing. Equal entries are not always repeated. Records with an inconclusive call do not appear. More than one record can exist for a structure, and the calls need not agree. Activity calls are given as the source filed them. Rule for the calls: active = hit-call score of the fitted dose curve at least 0.9, where 1 is the maximum; inconclusive = response in the unintended direction; inactive = score below 0.9.

Legend:
[1] = LTEA_HepaRG_LDH_cytotoxicity: Cytotoxicity Assessment in the Life Technologies and Expression Analysis (LTEA) Assay (AID 2283563);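 for AC50: LDH activity released into spent culture medium as a marker of cell death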
How it was run: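 Differentiated HepaRG cells in serum-free induction medium, exposed 48 h in duplicate to 8 half-log concentrations up to 100 uM in 0.5% DMSO. Cytotoxicity from LDH measured in spent medium, fit relative to DMSO.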

[2] = TOX21_p53_BLA_p2_viability: Viability Assessment in the Tox21 HCT-116 p53 Agonism Beta-lactamase Assay, Phase 2 (AID 2283591);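 note: compound exposure lasted 16 h at 37 °C; actives lower the ATP signal meaning cytotoxicity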
How it was run: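 HCT116 p53-bla cells, 4000/well, dosed after 5 h plating (217-fold dilution of DMSO stocks) and incubated 16 h at 37C. Viability taken as cellular ATP by CellTiter-Glo luminescence after 30 min RT; signal loss marks cytotoxicity.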

[3] = target: Cellular tumor antigen p53 (Homo sapiens) (UniProt P04637); experiment: TOX21_p53_BLA_p2_ratio: Tox21 HCT-116 p53 Agonism Beta-lactamase Assay, Ratio, Phase 2 (AID 2283592)
Chain of Cellular tumor antigen p53 (Homo sapiens) (P04637 whole entry, looked up): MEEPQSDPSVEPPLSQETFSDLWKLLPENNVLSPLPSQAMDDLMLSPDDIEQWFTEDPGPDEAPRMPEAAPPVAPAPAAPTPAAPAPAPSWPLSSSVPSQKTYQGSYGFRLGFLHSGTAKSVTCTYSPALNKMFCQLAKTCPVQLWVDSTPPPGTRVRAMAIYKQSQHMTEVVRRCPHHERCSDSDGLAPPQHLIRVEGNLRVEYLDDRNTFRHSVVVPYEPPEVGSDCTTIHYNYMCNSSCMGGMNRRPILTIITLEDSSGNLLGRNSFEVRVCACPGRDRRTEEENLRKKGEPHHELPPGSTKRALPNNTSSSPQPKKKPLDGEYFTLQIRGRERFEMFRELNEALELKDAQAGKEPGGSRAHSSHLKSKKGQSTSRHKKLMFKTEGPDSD
How it was run: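 HCT-116 cells with p53-responsive beta-lactamase reporter, 4000 cells/well, preincubated 5 h, then compound in DMSO (217-fold dilution) for 16 h at 37C. CCF4-AM substrate 2 h at room temperature; 460/530 nm emission ratio fitted upward versus DMSO.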

[4] = TOX21_p53_BLA_p3_viability: Viability Assessment in the Tox21 HCT-116 p53 Agonism Beta-lactamase Assay, Phase 3 (AID 2283593);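 note: cells exposed to compound for 16 h before reading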
How it was run: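 HCT116 cells, 4000/well, dosed 5 h after plating by pin transfer (217-fold dilution from DMSO stock) and incubated 16 h at 37C, 5% CO2. Viability read as ATP luminescence with CellTiter-Glo after 30 min at room temperature.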

[5] = target: Cellular tumor antigen p53 (Homo sapiens) (UniProt P04637); experiment: TOX21_p53_BLA_p3_ratio: Tox21 HCT-116 p53 Agonism Beta-lactamase Assay, Ratio, Phase 3 (AID 2283596)
How it was run: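 HCT116 p53-bla cells (4000/well) given compound in DMSO (217-fold dilution) after 5 h, incubated 16 h at 37C. CCF4-AM substrate 2 h at room temperature; 460/530 nm emission ratio, gain fitted against DMSO.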

[6] = TOX21_p53_BLA_p4_viability: Viability Assessment in the Tox21 HCT-116 p53 Agonism Beta-lactamase Assay, Phase 4 (AID 2283597);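 note: hits lower the luminescence signal meaning cytotoxicity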
How it was run: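 HCT-116 p53-bla cells, 4000/well, dosed after 5 h attachment and incubated 16 h at 37 °C, 5% CO2. Viability from CellTiter-Glo ATP luminescence after 30 min at room temperature, taken after the beta-lactamase read; loss of signal indicates cytotoxicity.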

[7] = target: Cellular tumor antigen p53 (Homo sapiens) (UniProt P04637); experiment: TOX21_p53_BLA_p4_ratio: Tox21 HCT-116 p53 Agonism Beta-lactamase Assay, Ratio, Phase 4 (AID 2283601)
How it was run: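 HCT-116 p53 beta-lactamase reporter cells (4000/well) preincubated 5 h, then compound (217-fold dilution of DMSO stock) for 16 h at 37C. CCF4-AM substrate added 2 h at room temperature; 460/530 nm emission ratio fitted upward versus DMSO.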

[8] = Tanguay_ZF_120hpf_MORT_legacy: (Legacy) Oregon State University Tanguay Lab 120 Hour Post-fertilization zebrafish Assay for Mortality (AID 2283633);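 for AC50: fitted as increase in binary mortality versus DMSO negative control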
How it was run: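 Dechorionated Tropical 5D wild-type zebrafish embryos, one per well from 6 hpf, static exposure in 0.64% DMSO at 28C until 120 hpf. Mortality scored as binary by brightfield microscopy at 24 and 120 hpf.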

[9] = Tanguay_ZF_120hpf_YSE_legacy: (Legacy) Oregon State University Tanguay Lab 120 Hour Post-fertilization zebrafish Assay for Yolk Sac Edema (AID 2283634);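 for AC50: actives raise the incidence of yolk sac edema above the DMSO baseline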
How it was run: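 Dechorionated Tropical 5D wild-type zebrafish embryos were exposed statically, one per well, from 6 to 120 hpf at 28C in 0.64% DMSO. Yolk sac edema was scored present/absent by brightfield at 120 hpf, and dead embryos were excluded.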

[10] = Tanguay_ZF_120hpf_AXIS_legacy: (Legacy) Oregon State University Tanguay Lab 120 Hour Post-fertilization zebrafish Assay for Body Axis Malformation (AID 2283635);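 for AC50: potency for an increased fraction of larvae scored with body axis malformation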
How it was run: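 Dechorionated wild-type Tropical 5D zebrafish embryos, one per well, statically exposed from 6 hpf to 120 hpf at 28C in 0.64% DMSO final. Body axis malformation scored present/absent by brightfield microscopy at 120 hpf; dead embryos excluded.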

[11] = Tanguay_ZF_120hpf_EYE_legacy: (Legacy) Oregon State University Tanguay Lab 120 Hour Post-fertilization zebrafish Assay for Eye Malformation (AID 2283636);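 note: binary presence or absence of eye malformation scored by brightfield in 120 hpf larvae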
How it was run: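 Dechorionated Tropical 5D zebrafish embryos, one per well from 6 hpf, static exposure to 120 hpf at 28C, 0.64% DMSO. Eye malformation scored present/absent by brightfield; dead embryos not scored.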

[12] = Tanguay_ZF_120hpf_SNOU_legacy: (Legacy) Oregon State University Tanguay Lab 120 Hour Post-fertilization zebrafish Assay for Snout Malformation (AID 2283637)
How it was run: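 Dechorionated tropical 5D wild-type zebrafish embryos exposed statically from 6 to 120 hpf at 28C, one per well, in 0.64% DMSO. Snout malformation scored as present/absent by brightfield at 120 hpf; dead embryos not scored.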

[13] = Tanguay_ZF_120hpf_JAW_legacy: (Legacy) Oregon State University Tanguay Lab 120 Hour Post-fertilization zebrafish Assay for Jaw Malformation (AID 2283638);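 for AC50: active means more embryos with jaw malformation than DMSO controls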
How it was run: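 Dechorionated Tropical 5D wild-type zebrafish embryos, one per well, exposed statically from 6 hpf to 120 hpf at 28C in 0.64% DMSO. Jaw malformation was scored by brightfield microscopy as present or absent. It was not scored in dead embryos.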

[14] = Tanguay_ZF_120hpf_OTIC_legacy: (Legacy) Oregon State University Tanguay Lab 120 Hour Post-fertilization zebrafish Assay for Otic Vesicle Malformation (AID 2283639)
How it was run: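 Otic vesicle malformation is read as a yes/no morphology call at 120 hpf. Exposure is static at 28C with 0.64% (vol/vol) DMSO; embryos that die are excluded from non-mortality endpoints.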

[15] = Tanguay_ZF_120hpf_SOMI_legacy: (Legacy) Oregon State University Tanguay Lab 120 Hour Post-fertilization zebrafish Assay for Somite Malformation (AID 2283647)
How it was run: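 Dechorionated Tropical 5D wild-type zebrafish embryos, one per well from 6 hpf, statically exposed at 28C to 120 hpf in 0.64% DMSO; somite malformation scored present/absent by brightfield; trimethyltin 5 uM positive control; dead embryos not scored.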

[16] = target: Cellular tumor antigen p53 (Homo sapiens) (UniProt P04637); experiment: TOX21_p53_BLA_p5_ratio: Tox21 HCT-116 p53 Agonism Beta-lactamase Assay, Ratio, Phase 5 (AID 2283599)
How it was run: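 HCT-116 p53-bla cells (4000/well) plated 5 h, dosed with compound (217-fold DMSO dilution) for 16 h at 37 C; CCF4-AM substrate 2 h at room temperature. Activity is the 460/530 nm emission ratio (405 nm excitation), fitted in gain-of-signal direction versus DMSO.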

[17] = TOX21_p53_BLA_p5_viability: Viability Assessment in the Tox21 HCT-116 p53 Agonism Beta-lactamase Assay, Phase 5 (AID 2283600)
How it was run: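 HCT-116 p53 beta-lactamase reporter cells, 4000/well, were exposed to compound (pin transfer, 217-fold dilution) for 16 hours at 37C. Cellular ATP was read by CellTiter-Glo luminescence after 30 min at room temperature.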

[18] = ATG_XTT_Cytotoxicity: Cytotoxicity Assessment in the Attagene TRANS-FACTORIAL HepG2 Assay (AID 2283584)
How it was run: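 HepG2 cells transiently transfected with GAL4-UAS multiple reporter units, dosed 24 h; cytotoxicity read by XTT as loss of signal versus DMSO baseline.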

[19] = Tanguay_ZF_120hpf_PE_legacy: (Legacy) Oregon State University Tanguay Lab 120 Hour Post-fertilization zebrafish Assay for Pericardial Edema (AID 2283640)
How it was run: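 Tropical 5D wild-type zebrafish embryos were statically exposed until 120 hpf at 28C, with 0.64% DMSO final. Pericardial edema was scored by brightfield as present or absent; endpoints were not scored in dead embryos.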

[20] = Tanguay_ZF_120hpf_BRAI_legacy: (Legacy) Oregon State University Tanguay Lab 120 Hour Post-fertilization zebrafish Assay for Brain Malformation (AID 2283641)
How it was run: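 Tropical 5D wild-type zebrafish embryos exposed statically until 120 hpf at 28C, 0.64% DMSO final, sealed and dark. Brain malformation scored present/absent by brightfield at 120 hpf; dead embryos excluded. Trimethyltin chloride 5uM positive control.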

Measured: AC50

Cc1c2ccccc2c(C)c2c1ccc1ccccc12
active: [3] 14.6 µM and 37.7 µM | [4] 61.5 µM | [5] 29.5 µM and 52.5 µM | [6] 56.3 µM | [7] 43.2 µM and 30.5 µM
inactive: [1] | [2] | [4] | [6] | [8] | [9] | [10] | [11] | [12] | [13] | [14] | [15]

COc1cc(C(=O)NC2CCN(C)CC2)ccc1Nc1ncc2c(n1)N(C1CCCC1)CC(F)(F)C(=O)N2C
active: [1] 16.5 µM | [2] 47.4 µM | [3] 3.93 nM | [4] 55.2 µM | [5] 70.1 µM | [6] 42.9 µM | [16] 3.96 nM | [17] 68.8 µM | [7] 4.04 nM | [8] 24.4 µM | [10] 9.69 µM | [11] 10.1 µM | [12] 10.1 µM | [13] 34.6 µM
inactive: [9] | [14] | [15]

O=C(O)Cc1cc(I)c(Oc2ccc(O)c(I)c2)c(I)c1
inactive: [1] | [18] | [4] | [8] | [9] | [11] | [14] | [19] | [15]
active: [2] 2.06 µM and 5.75 µM | [3] 899 nM and 4.4 µM | [4] 15.9 µM | [5] 1.64 µM and 8.48 µM | [6] 19 µM and 5.82 µM | [16] 1.95 µM and 16.7 µM | [7] 3.33 µM and 5.61 µM | [10] 0.0871 µM | [12] 0.0814 µM | [13] 0.089 µM

CC/C(=C(/CC)c1ccc(O)cc1)c1ccc(O)cc1
inactive: [4] | [6] | [9] | [10] | [12] | [13] | [14]
active: [1] 89.2 µM | [2] 62 µM and 73.4 µM | [3] 3.29 µM and 5.64 µM | [5] 11.8 µM and 14 µM | [6] 46 µM | [16] 17.3 µM and 4.28 µM | [7] 38.3 µM and 8.57 µM | [8] 10.8 µM

O=c1ccc2ccccc2o1
inactive: [1] | [2] | [3] | [5] | [6] | [7] | [8] | [9] | [10] | [11] | [12] | [13] | [14] | [19] | [20] | [15]

CC[C@@H]1C[C@H](N(Cc2cc(C(F)(F)F)cc(C(F)(F)F)c2)C(C)=O)c2cc(C(F)(F)F)ccc2N1C(=O)OC(C)C
inactive: [1] | [3] | [5] | [6] | [16] | [7] | [8] | [9] | [10] | [11] | [12] | [13] | [14] | [19] | [15]

OC12N=C(c3ccccc3)SC1Cc1cc(Cl)ccc12 (stereo unspecified)
active: [3] 71500 nM | [6] 66.6 µM | [7] 86600 nM | [9] 47.3 µM | [10] 50 µM | [11] 11.1 µM | [12] 15.1 µM | [13] 45.3 µM | [15] 117 µM
inactive: [1] | [2] | [16] | [8] | [14]

CC1=CC(=O)/C(=C(/C)O)C(=O)O1
inactive: [1] | [4] | [5] | [16] | [7] | [8] | [9] | [10] | [13] | [14]

Cc1occc1C(=O)Nc1ccc(C(=O)N2CCC(F)(F)/C(=C\C(=O)N3CCC(N4CCCCC4)CC3)c3ccccc32)cc1
inactive: [2] | [3] | [4] | [5] | [8] | [9] | [10] | [11] | [12] | [13] | [20] | [15]
active: [1] 49.6 µM

O=c1[nH]sc2ccccc12
inactive: [1] | [2] | [3] | [4] | [5] | [6] | [7] | [8] | [9] | [11] | [12] | [13] | [14] | [19] | [15]

Cc1cc2c(cc1C(F)(F)F)N(C(=O)Nc1ccc(Oc3cccnc3C)nc1)CC2
inactive: [2] | [3] | [4] | [5] | [6] | [7] | [8] | [9] | [10] | [11] | [12] | [13] | [14] | [20] | [15]
active: [1] 70.5 µM

CCCCCCCC[Si](OCC)(OCC)OCC
inactive: [1] | [2] | [3] | [4] | [5] | [7] | [8] | [10] | [12] | [13] | [14] | [20] | [15]

CCCOC(=O)c1cc(O)c(O)c(O)c1
inactive: [1] | [2] | [3] | [4] | [5] | [6] | [7] | [8] | [9] | [10] | [11] | [12] | [13] | [14] | [20] | [15]
